Measurements from PubChem BioAssay (NCATS).
Results filed as inconclusive are left out. Activity calls are given as the source filed them. Calls follow the shape of the dose curve; as a rule, active = well fitted inhibition curve with a large enough effect; inconclusive = small, poorly fitted or top-dose-only effect; inactive = flat fitted curve, though single readings scatter.

Tests used:
Test in all cases: qHTS profiling for inhibitors of Plasmodium falciparum proliferation (AID 504749); also: nearly all actives have a fitted effect of over 60% in size
Conditions in all cases: P. falciparum in erythrocytes, SYBR Green DNA, 72 h; series mostly up to 28.7 µM
[1] = tested on: CP256
How it was run: (§1)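 Parasite proliferation within erythrocytes, 72 h exposure. Endpoint: SYBR Green I fluorescence after overnight lysis at room temperature. Controls: 0.29 uM artemisinin, DMSO.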

[2] = tested on: CP260
How it was run: as §1

[3] = tested on: CP262
How it was run: as §1

[4] = tested on: CP265
How it was run: as §1

[5] = tested on: CP266
How it was run: as §1

[6] = tested on: CP268
How it was run: as §1

[7] = tested on: CP269
How it was run: as §1

[8] = tested on: CP286
How it was run: as §1

[9] = tested on: CP291
How it was run: as §1

[10] = tested on: CP297
How it was run: as §1

Measured: Potency

O=C(O)Cc1nn(Cc2ccc(Br)cc2F)c(=O)c2ccccc12
inactive: all assays above

O=C(NNCNNC(=O)c1ccncc1)c1ccncc1
inactive: all assays above

CCOC(=O)[C@@H](N)CS
inactive: all assays above

c1ccc2c(c1)OCC(CN1CCCCC1)O2 (stereo not drawn)
inactive: all assays above

O=P(O)(O)OC[C@H]1O[C@](O)(COP(=O)(O)O)[C@@H](O)[C@@H]1O
not listed: [10]
inactive: all other assays above

C=CCCCCCCCCC(=O)OC
inactive: all assays above

COc1ccc(/C=C/C(=O)OCCC(C)C)cc1
not listed: [10]
inactive: all other assays above

COc1ccc(C(=O)c2ccc(C)cc2)c(O)c1
inactive: all assays above

Oc1cc(O)cc(O)c1
inactive: all assays above

Nc1ncnc2c1ncn2CCOCP(=O)(O)O
inactive: all assays above

CC1=CCC2CC1C2(C)C (stereo not drawn)
inactive: all assays above

COc1ccc(/C=C/C(=O)O)cc1
inactive: all assays above

CC(CNC(=O)c1cccnc1)NC(=O)c1cccnc1 (stereo not drawn)
inactive: all assays above

N=C(N)n1cccn1
inactive: all assays above

CCOC(=S)SSC(=S)OCC
inactive: all assays above

OC1OC[C@@H](O)[C@H](O)[C@@H]1O (stereo partly drawn)
inactive: all assays above

C=Cc1ccc(S(=O)(=O)O)cc1
inactive: all assays above

NCC[C@H](O)C(=O)N[C@@H]1C[C@H](N)[C@@H](O[C@H]2O[C@H](CN)CC[C@H]2N)[C@H](O)[C@H]1O[C@H]1O[C@H](CO)[C@@H](O)[C@H](N)[C@H]1O
inactive: all assays above

CC(C)(CO)[C@@H](O)C(=O)NCCC(=O)NCCSSCCNC(=O)CCNC(=O)[C@H](O)C(C)(C)CO
inactive: all assays above

CCOC(=O)c1cc(-c2ccccc2)nc2ccc(C)cc12
inactive: all assays above

COc1ccc(-c2noc(CC(=O)O)c2-c2ccc(OC)cc2)cc1
inactive: all assays above

CCCCCCCCCCCCCCCCCCCCCC(=O)Nc1ccn([C@@H]2O[C@H](CO)[C@@H](O)[C@@H]2O)c(=O)n1
inactive: all assays above

O=C(O)CCC(=O)c1ccc(-c2ccccc2)cc1
inactive: all assays above
